Laboratory results as given in ChEMBL document CHEMBL4513146, “CO-ADD screening of Karazin Kharkiv National University (Ukraine) compounds”.
Entries with a potency or affinity are not part of this list.

The compounds below were run on Staphylococcus aureus. Settings: Concentration 32 ug.mL-1;; ASSAY_TEST Inhibition of Bacterial Growth; detection method Absorption (OD600); MEDIA CAMHB; plate type 384well; NBS; CORNING #3640; time 18 hr.

| Structure (SMILES) | Inhibition [%] |
| --- | --- |
| O=C(CSc1nnc2c(=O)n(-c3ccc(F)cc3)ccn12)N1CCN(c2ccc(F)cc2)CC1 | 9.4 |
| O=C(Cn1nc2c3cc(-c4ccccc4)nn3ccn2c1=O)N1CCCc2ccccc21 | 4.94 |
| Cn1c(=O)c2ccc(C(=O)NC3CCCC3)cc2n2c(SCc3c(F)cccc3Cl)nnc12 | 12.53 |
| CCc1ccc(NC(=O)CSc2nnc3ccc(C(=O)Nc4cccc(F)c4)cn23)cc1 | 9.49 |
| CCCCOc1ccc(-c2cc3c4nnc(SCC(=O)Nc5ccc(C)c(C)c5)n4ccn3n2)cc1 | 10.66 |
| CCOc1ccccc1NC(=O)Cn1c(=O)c2nnc(C(C)C)n2c2ccccc21 | 15.38 |
| O=C(Cn1nc2n(Cc3ccc(F)cc3)c(=O)c3ccccc3n2c1=O)Nc1ccc2c(c1)OCO2 | 15.06 |
| CCCCc1ccc(NC(=O)Cn2nc3ccc(C(=O)Nc4ccc(OC)cc4)cn3c2=O)cc1 | 3.96 |
| Cc1ccc(Sc2nccn3c(=O)n(CC(=O)Nc4ccc(Br)cc4C)nc23)c(C)c1 | -15.15 |
| CC(C)(C)Sc1ccc2nn(CC(=O)N3CCN(c4ccc(F)cc4)CC3)c(=O)n2n1 | 4 |
| Cc1ccccc1NC(=O)Cn1nc2c3cc(-c4ccc(Cl)cc4)nn3ccn2c1=O | 14.21 |
| Cc1ccc(Oc2nccn3c(=O)n(CC(=O)NCCC4=CCCCC4)nc23)cc1 | 4.93 |
| Cc1ccc(-c2cc3c4nnc(CCC(=O)NCCCc5ccccc5)n4ccn3n2)cc1C | 6.48 |
| COc1ccc(NC(=O)CSc2nc3ccccc3n3c(C(C)C)nnc23)c(OC)c1 | 1.68 |
